Source: PubChem (Paczesny and Yang Labs, IUPUI and University of Michigan)
This excerpt belongs to a sample that is enriched for hits.
ST2 inh: inhibitors of human ST2 (IL1RL1) binding to IL-33, primary screen, biochemical, AlphaLISA; Interleukin-1 receptor-like 1 (Homo sapiens), Q01638; AlphaLISA ST2-Fc/biotin-IL-33 interaction, 1 h; inhibition, % for hits at 17 µM; 2.3% of 78,000 active; in the data active means inhibition above about 30%
Target sequence (Q01638 whole entry, looked up): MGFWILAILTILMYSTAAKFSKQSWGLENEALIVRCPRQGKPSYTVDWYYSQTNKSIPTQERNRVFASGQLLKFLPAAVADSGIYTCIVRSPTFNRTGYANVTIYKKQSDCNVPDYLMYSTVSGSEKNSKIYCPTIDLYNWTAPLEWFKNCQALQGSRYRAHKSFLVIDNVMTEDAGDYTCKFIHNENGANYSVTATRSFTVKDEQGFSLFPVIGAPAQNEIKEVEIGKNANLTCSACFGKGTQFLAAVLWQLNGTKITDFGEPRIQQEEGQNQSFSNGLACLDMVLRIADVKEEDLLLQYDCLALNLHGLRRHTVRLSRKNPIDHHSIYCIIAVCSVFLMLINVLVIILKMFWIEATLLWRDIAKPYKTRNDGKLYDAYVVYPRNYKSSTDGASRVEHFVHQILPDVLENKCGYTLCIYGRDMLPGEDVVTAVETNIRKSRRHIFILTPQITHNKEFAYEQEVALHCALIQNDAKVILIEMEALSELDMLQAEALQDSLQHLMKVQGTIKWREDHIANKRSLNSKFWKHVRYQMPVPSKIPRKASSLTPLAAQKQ
Starred values were filed as active, the others as inactive; i = inactive.

SMILES	ST2 inh
O=[N+]([O-])c1cccc2c(Br)[nH]nc12	i
CSCC(=O)Nc1nc2c(s1)C[C@]1(C)CC[C@@H]3[C@H](OC(=O)[C@H]3C)[C@H]1[C@@H]2C	i
CC(Sc1ccc(Cl)cc1)C(=O)Nc1ccccc1F (configuration not stated)	i
CCOC(=O)c1ccc2[nH]cc(C(=O)c3ccc(C)cc3)c(=O)c2c1	i
O=C(CN1C(=O)/C(=C\c2cccc(Cl)c2)Sc2ccccc21)NCCCN1CCOCC1	32%*
CCCCOc1ccc(/C=c2\sc3ncnn3c2=O)cc1OC	i
CCN1CCN(C(=O)CCC2CCN(C(=O)C3CCN(C(=O)N(C)C)CC3)CC2)CC1	i
O=c1c(Oc2ccccc2)c(C(F)(F)F)oc2c(O)c(O)ccc12	i
Cc1ccccc1C(=O)Nc1ccc(S(=O)(=O)Nc2cccc(Cl)c2C)cc1	i
CCOc1ccc(C2CC(c3ccc(OCc4ccccc4)cc3)n3ncnc3N2)cc1 (configuration not stated)	i
Cc1ccc(Cl)cc1-c1ccc(/C=C/[N+](=O)[O-])o1	51%*
Cc1cccc(NC(=O)C2C(=O)NNC2c2ccccc2O)c1 (configuration not stated)	i
CN1/C(=C\C(=O)c2ccc([N+](=O)[O-])cc2)C(C)(C)c2ccccc21	36%*
COc1cc(CN2CCN(c3ccccc3F)CC2)cc([N+](=O)[O-])c1O	i
Cc1ccc(-c2[nH]c3ccccc3c2C(C[N+](=O)[O-])c2ccco2)cc1 (configuration not stated)	i
CCc1ccccc1-c1nc(OC)nc(OC)n1	i
CSc1cccc(NC(=O)CN2N=NC3C(=O)N(c4ccc(F)cc4)C(=O)C32)c1 (configuration not stated)	i
Cc1cc(C)c(S(=O)(=O)N=C2C=CC(=O)c3ccccc32)cc1C	47%*
O=C(NCc1ccccn1)c1ccc2c(c1)ncn2C1CCCCC1	i
O=C(O)CCC(C(=O)O)N1C(=O)c2ccccc2C1=O (configuration not stated)	i
O=C1CCCN1c1ccccc1O	i
Oc1ccccc1C1=Nc2ccccc2N=C(c2ccccc2)C1	i
CC(=O)N(CN1C(=O)c2ccccc2C1=O)c1ccc(F)cc1	i
CCOC(=O)c1ccc2c(c1)N(Cc1ccc(F)cc1Cl)C(=O)CS2	i
CC(=O)N(CN1C(=O)c2ccccc2C1=O)c1cccc(C)c1	i
SMILES	ST2 inh
O=C(Nc1ccc(Cl)cc1)[C@H](CSCc1ccccc1)N1Cc2ccccc2C1=O	i
CC1=C(C(=O)Nc2ccccc2C)C(c2ccncc2)n2nc(SCc3ccccc3)nc2N1 (configuration not stated)	33%*
COc1ccc(/C=C2/C(=O)N=C(N)N2C)cc1OC	i
O=S(=O)(N=S(N1CCCCC1)N1CCCCC1)c1ccccc1	i
O=C(Nc1ccccc1[N+](=O)[O-])C1C2CCCCC21 (configuration not stated)	39%*
CC1CCc2cc(F)ccc2N1S(C)(=O)=O (configuration not stated)	i
Cc1ccc(C)c(N2CCN(Cc3ccc(-c4ccccc4[N+](=O)[O-])o3)CC2)c1	38%*
O=C(CN1C(=O)/C(=C\c2ccc(C(F)(F)F)cc2)Sc2ccccc21)N1CCCC1	30%*
CC(C)c1ccc2c(c1)CCC1[C@](C)(C(=O)O)CCC[C@]21C (some centres not stated)	i
COCCN1C(=O)N(Cc2cccnc2)C(=O)C12CCN(Cc1c(F)cccc1Cl)CC2	i
O=C(Cc1ccccc1)N1CCN=C1SCc1c(F)cccc1Cl	i
COc1cccc(/C=C2/SC(=Nc3ccccc3)NC2=O)c1	i
CCOc1ccccc1C1C(C(=O)OCCOC)=C(C)NC2=C1C(=O)C(C(=O)OC)C(C)C2 (configuration not stated)	i
CCCn1ncc(CN2CCCC(CCC(=O)Nc3ccc(C(F)(F)F)cc3)C2)c1C (configuration not stated)	i
CC(C(=O)N1CCC(c2n[nH]c(=O)n2-c2ccccc2)CC1)n1ccnc1 (configuration not stated)	i
O=C(Nc1ccccc1[N+](=O)[O-])C1=NN=CC1[N+](=O)[O-] (configuration not stated)	i
NS(=O)(=O)c1ccc(NC(=O)C2CCN(C(=O)Cc3ccccc3)CC2)cc1	i
CC(C)(C)c1nnc([C@H]2CCN(S(=O)(=O)Cc3ccccc3)C2)o1	i
O=C(NCc1cccnc1)c1ccc(Cl)cc1Cl	i
COc1ccc(Br)cc1C1C(C#N)=C(N)OC2=C1C(=O)CC(C)(C)C2 (configuration not stated)	i
Cc1ccc(N2C(=O)C(N3C(=O)c4cccc([N+](=O)[O-])c4C3=O)C2c2cccs2)cc1Cl (configuration not stated)	i
Cc1cccc(OCc2nnc(SCC(=O)Nc3cccc(Cl)c3Cl)o2)c1	i
O=C(NC[C@H]1O[C@@H](CO)[C@@H](O)[C@H]1N1CCN(c2ccc(F)cc2)CC1)c1cccc(F)c1	i
O=C1c2ccccc2C(=O)[C@H]2C3c4ccccc4C(c4ccccc43)[C@@H]12	32%*
Cc1ccc(N=Cc2nc(-c3ccc(Br)cc3)oc2O)cc1Cl	i
COc1cccc2cc(NC(=O)/C=C/c3ccccc3)c(=O)oc12	i
